Some compounds were tested as several samples or in several runs, with calls that do not always agree. Activity calls are given as the source filed them. The calls were made as follows: active = hit-call score of the fitted dose curve at least 0.9, where 1 is the maximum; inactive = score below 0.9.
test: ATG_GATA_CIS: Attagene CIS-FACTORIAL HepG2 Assay for human GATA Binding Protein (AID 2282944); details: HepG2 GATA cis-element reporter, Attagene multiplex mRNA; actives raise or lower the signal
Procedure: ATG_CIS is a cell-based, multiplexed-readout assay that uses HepG2, a human liver cell line, with measurements taken at 24 hours after chemical dosing in a 24-well plate.ATG_GATA_CIS is one of 52 assay component(s) measured or calculated from the ATG_CIS assay. It is designed to make measurements of mRNA induction, a form of inducible reporter, as detected with fluorescence intensity signals by Reverse transcription polymerase chain reaction (RT-PCR) and Capillary electrophoresis technology.Data from the assay component ATG_GATA_CIS was analyzed into 1 assay endpoint. This assay endpoint, ATG_GATA_CIS, was analyzed with bidirectional fitting relative to DMSO as the negative control and baseline of activity. Using a type of inducible reporter, measures of mRNA for gain or loss-of-signal activity can be used to understand the reporter gene at the transcription factor-level as they relate to the gene GATA1. Furthermore, this assay endpoint can be referred to as a primary readout, because this assay has produced multiple assay endpoints where this one serves a reporter gene function. To generalize the intended target to other relatable targets, this assay endpoint is annotated to the dna binding intended target family, where the subfamily is GATA proteins.
Human liver HepG2 cells are transiently transfected with multiple reporter transcription units (MRTUs) in 6-well plates using FuGene 6 reagent (Roche; 3 ml FuGene/1 mg DNA). The MRTU constructs are regulated by a cis-regulating element (promoter). […] A major difference between the CIS and TRANS system is that in CIS activities of endogenous TFs are measured, whereas the TRANS assay evaluates changes in activities of exogenous, chimeric NR-Gal4 proteins. […] At the end of 24 hour incubation, total RNA was isolated using TriZol reagent (Invitrogen). The isolated RNA is then reverse-transcribed using oligo(dT) primer and Mo-MLV reverse transcriptase (Invitrogen) with DNAse I (Ambion) treatment for 30 min. The one-tenth of the produced cDNA was amplified by PCR using Taq DNA polymerase (Invitrogen) and two reporter sequence-specific primers. The PCR products were fluorescently labeled by primer extension with 6-arboxyfluorescein (6-FAM) 5'-labeled reporter sequence-specific primer (2 min at 95 C, 20 s at 68 C and 10 min at 72 C) and these products were digested with 5U of HpaI (New England Biolabs) for 2h at 37 C. The fragments were purified using Qiaquick PCR columns (Qiagen), analyzed on an ABI 3130xL genetic analyzer (Applied Biosystems) with peak positions identified by using a set of X-rhodamine (ROX)-labeled MapMarker1000 molecular weight standards (BioVentures). The raw capillary electrophoresis data was processed using Attagraph software (Attagene).

Row | Compound | outcome | AC50
1 | Clc1ccc(Cl)c(Cl)c1 | inactive | –
2 | CCCSC(=O)N(CCC)CCC | inactive | –
3 | CCCCC(CC)COC(=O)c1ccc(C(=O)OCC(CC)CCCC)c(C(=O)OCC(CC)CCCC)c1 (stereo not given) | inactive | –
4 | N#CC(Br)(Br)C(N)=O | inactive | –
5 | Clc1ccc(C(c2ccc(Cl)cc2)C(Cl)Cl)cc1 | inactive | –
6 | COC(=O)Nc1nc2ccccc2[nH]1 | inactive | –
7 | O=C(Oc1ccc(Br)cc1)N1CCN2CCC1CC2 | inactive | –
8 | c1ccc2c(c1)oc1ccccc12 | inactive | –
9 | [As]#[In] | inactive | –
10 | OCCOCCO | inactive | –
11 | Oc1ccc2ccc3cccc4ccc1c2c34 | inactive | –
12 | c1ccc(N=Nc2ccccc2)cc1 | inactive | –
13 | O=C1CCCO1 | inactive | –
14 | c1ccc2c(c1)-c1cccc3cccc-2c13 | inactive | –
15 | Nc1ccc(Cl)cc1N | inactive | –
16 | CS(=O)(=O)NC(=O)c1cc(Oc2ccc(C(F)(F)F)cc2Cl)ccc1[N+](=O)[O-] | inactive | –
17 | Cn1cc(-c2ccccc2)c(=O)c(-c2cccc(C(F)(F)F)c2)c1 | inactive | –
18 | O=P(OCCCl)(OCCCl)OCCCl | inactive | –
19 | COP(=S)(OC)SCN1C(=O)c2ccccc2C1=O | inactive | –
20 | O=C(O)C1C2CCC(O2)C1C(=O)O (stereo not given) | inactive | –

Row | Compound | outcome | AC50
21 | Nc1ccc([N+](=O)[O-])cc1 | inactive | –
22 | Cc1ccc([N+](=O)[O-])cc1 | inactive | –
23 | C=CCc1ccc2c(c1)OCO2 | inactive | –
24 | CC(C)(C)OOC(C)(C)CCC(C)(C)OOC(C)(C)C | inactive | –
25 | CCC12COCN1COC2 | inactive | –
26 | CCN(CC)CCO | inactive | –
27 | CCN(CC)N=O | inactive | –
28 | Oc1ccccc1Cl | inactive | –
29 | CCCCCCCCOC(=O)c1ccc(C(=O)OCCCCCCCC)c(C(=O)OCCCCCCCC)c1 | inactive | –
30 | O=C(Nc1ccccc1)c1ccccc1I | inactive | –
31 | O=C(N[C@H](c1ccccc1)[C@@H]1CN2CCC1CC2)c1c(Cl)ccc(C(F)(F)F)c1Cl | inactive | –
32 | CCNS(=O)(=O)C(F)(F)C(F)(F)C(F)(F)C(F)(F)C(F)(F)C(F)(F)C(F)(F)C(F)(F)F | inactive | 138 µM (active)
33 | Cc1ccc(N)c(N)c1 | inactive | –
34 | CO[C@@H]1[C@H](OC(=O)NC(=O)CCl)CC[C@]2(CO2)[C@H]1[C@@]1(C)O[C@@H]1CC=C(C)C | inactive | –
35 | ClCCOCCCl | inactive | –
36 | CCCCCOC(=O)c1ccccc1C(=O)OCCCCC | inactive | –
37 | Clc1ccccc1Cl | inactive | –
38 | ClC1=C(Cl)[C@]2(Cl)[C@H]3[C@H]([C@@H]4C=C[C@H]3C4)[C@@]1(Cl)C2(Cl)Cl | inactive | –
39 | CN(C)C(=O)Nc1ccc(Cl)cc1 | inactive | –

From PubChem BioAssay (EPA / NIEHS)
